Screening results (PubChem)
Pf growth 48h: Primary qHTS for delayed death inhibitors of the malarial parasite plastid, 48 hour incubation; P. falciparum luciferase growth in erythrocytes, 48 h; Potency, µM (titrated, usually from 28.7 µM), inactives show top-dose activity change, negative = inhibition, most hits filed as inhibitors; 310,000 tested, 5.9% active; also: potency is read from the fitted curve at half-maximal effect; % is scaled to controls: 0 for no effect and ±100 for the full control effect
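Here the parasites carry a stable luciferase gene and grow inside erythrocytes in Albumax-based RPMI medium with compound for one erythrocytic cycle. Activity is scored as loss of luminescent signal.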
HCV inh: qHTS Assay for Inhibitors of Hepatitis C Virus (HCV) | Huh7.5.1 HCVcc-Cre infection, luciferase reporter, 44 h | Potency, µM (top dose mostly 41.8 µM), without a hit: top-dose activity change, negative = inhibition, most hits filed as inhibitors | AID 651820, 2012 | 340,000 tested, 3.4% active; also: potency is read from the fitted curve at half-maximal effect; % is scaled to controls: 0 for no effect and ±100 for the full control effect
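Luciferase read-out (15 sec integration) after a 15 min room-temperature substrate step quantifies HCVcc-Cre infection. Cells, 1,000 per well, had compound added 4 h post-plating, then virus at ~0.5 moi, and were cultured 44 h.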
Shiga inhibitor: A qHTS for Small Molecule Inhibitors of Shiga Toxin | Vero cells, Shiga toxin protein synthesis inhibition reporter | inhibition, % at 38.7 µM | 290,000 tested, 9.2% active | AID 2315, 2010; in the data active = inhibition mostly above about 28%, no sharp cut-off; inactive = mostly below about 43%; also: 0% is about no effect
Pf growth 96h: Primary qHTS for delayed death inhibitors of the malarial parasite plastid, 96 hour incubation; P. falciparum luciferase reporter growth, 96 h; Potency, µM (series often up to 28.7 µM), for the others: top-dose activity change, negative = inhibition, actives largely listed as inhibitors; AID 504834, 2011; 320,000 tested, 6.9% active; also: potency is read from the fitted curve at half-maximal effect; % is scaled to controls: 0 for no effect and ±100 for the full control effect
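P. falciparum expressing integrated firefly luciferase, in erythrocytes at 2% hematocrit, 0.05% parasitemia, incubated with compounds 96 h at 37 C, 5% CO2. Growth inhibition read as loss of luminescence; two-generation exposure targets delayed-death apicoplast inhibitors.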
Cycloheximide cs: Cycloheximide Counterscreen for Small Molecule Inhibitors of Shiga Toxin. cell reporter, cycloheximide protein synthesis inhibition counterscreen. max response, %. 300,000 tested, 12% active. AID 2314, 2010; in the data active = max response mostly above about 13%, no sharp cut-off; inactive = mostly below about 14%; also: read at 38.3 µM for the half of the compounds with a filed dose; 0% is about no effect
AMA1-RON2 inh: qHTS for Inhibitors of AMA1-RON; Towards Development of Antimalarial Drug Lead: Primary Screen; Plasmodium falciparum AMA1 (3D7) - RON2 peptide interaction; AlphaScreen AMA1-biotinylated RON2 peptide binding; Potency, µM (top dose mostly 58.2 µM), for the others: at the highest dose activity change, negative = inhibition, hits mostly inhibitors; 360,000 tested, 0.2% active;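 also: potency is read from the fitted curve at half-maximal effect; 0% = vehicle wells and -100% = peptide control; nearly all actives have a fitted effect of over 45% in size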
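AMA1 (3D7) with his tag at 25 nM final met compounds first, then biotinylated RON2 peptide at 25 nM; detection used donor plus acceptor beads, 10 µg/mL apiece, read by AlphaScreen after 30 min at room temperature.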
Numbers without * were called inactive; i = inactive; ? = inconclusive; . = no result shown; [ ] = dose if it differs, or a comment. Only some compounds are listed: those with a hit (about 21% of all), similar ones and a draw of the others. Unless noted, calls follow the shape of the dose curve; as a rule, active = well fitted curve in the direction sought with a large enough effect; inconclusive = small, poorly fitted or top-dose-only effect, or another doubt; inactive = no such curve, though single readings can be large; an effect the other way counts as inactive or inconclusive.

SMILES | Pf growth 48h | HCV inh | Shiga inhibitor | Pf growth 96h | Cycloheximide cs | AMA1-RON2 inh
Cc1cc(-c2ccc3ccccc3c2)n2ncnc2n1 | i | 0% | 6 | 11% | 13 | 11%
CCOC(=O)CNC(=O)CSc1nnc(-c2ccco2)n1Cc1ccco1 | 39% | -1% | -2 | 8.3µM* | 7 | -3%
O=C(Nc1ccccc1N1CCOCC1)c1cc2ccccc2o1 | -3% | -2% | 28 | ? | 12 | 3%
COc1ccc(NC(=O)c2cc(-c3cc(Cl)ccc3OC)n[nH]2)c(C)c1 | . | . | . | . | . | 0%
COc1ccc(C[C@H]2CN3C(=NC[C@@H]3Cc3ccc(O)cc3)N2CCNC(=O)c2ccc(C)c(Br)c2)cc1 | 3.7µM* | -19% | -3 | 1.2µM* | -4 | -25%
Cc1ccc(-n2ncc3c2CC(C)(C)CC3NC(=O)c2c(C)noc2C)cc1 (configuration not stated) | -18% | 0% | 6 | ? | 16 | -9%
CN(C)S(=O)(=O)c1cc(NC(=O)CSc2nn(-c3ccc(Cl)cc3)c(=S)s2)ccc1Cl | ? | 6.3µM* | 12 | ? | -2 | 15%
Nc1cc(Cl)nc(N/N=C/c2ccc([N+](=O)[O-])cc2)n1 | ? | -16% | 10 | 4.7µM* | 6 | 5%[11.6 µM]
CC(NC(=O)c1ccc(F)cc1Cl)C1CC2CCC1C2 (configuration not stated) | 10% | 1% | 36 | 1% | 6 | -12%
NCc1c(O)ccc2ccccc12 | 14% | . | -6 | ? | -1 | .
O=C(NNCS(=O)(=O)O)c1ccncc1 | 12% | . | . | -9% | . | .
CN(CC1CCCN(CCc2ccc(Cl)cc2)C1)C(=O)C(=O)c1ccco1 (configuration not stated) | -27% | ? | 23 | 69% | -1 | 1%
COc1ccc(O)c(-c2cn[nH]c2-c2cccs2)c1 | 7% | -3% | -8 | ? | -2 | -9%
CCOC(=O)C1CCCN(C(=O)c2cn(CC)c(=O)c3cc(OC)c(OC)cc23)C1 (configuration not stated) | -23% | 3% | -4 | 1µM* | -2 | 1%
Cc1nc(N)c(CC(Br)CBr)c(Cl)n1 (configuration not stated) | 0.074µM* | -12% | 21 | ? | 1 | 3%
Cc1cc(C(=O)NN=Cc2ccc(-c3ccc(F)cc3)o2)c(C)o1 | . | ? | . | . | . | 9%
Cc1ccc2[nH]c(=O)c(CN(Cc3ccc4c(c3)OCO4)Cc3nnnn3C3CCCC3)cc2c1 | 10µM* | ? | 10 | -1% | -2 | -29%
CCOc1ncccc1-c1nc(-c2cccs2)no1 | . | -9% | 60* | -8% | 50* | 30%
CCn1c(SCC(=O)N/N=C(/C)c2ccncc2)nc2ccccc21 | -14% | 6% | 11 | ? | -2 | 39%
Cc1ccc(OCC(=O)OCC(=O)c2cccc([N+](=O)[O-])c2)cc1C | -17% | 9% | -17 | ? | 8 | 4%
O=C(Cc1ccccc1)NCc1ccncc1 | 48% | -5% | 67* | ? | 42* | -3%
COc1ccc(-c2cn3cc(C)ccc3n2)cc1F | 62% | 0% | 15 | ? | 16* | -2%
c1ccc(Cn2c3ccccc3c3nnc(SCCN4CCCCC4)nc32)cc1 | 9.3µM* | -21% | 0 | ? | -2 | -1%
COc1ccc(CNC(=O)CCS(=O)(=O)c2ccc(Br)cc2)cc1 | 41% | -4% | 12 | 4.7µM* | 3 | 7%
O=C(OC1C[C@@H]2CC3C[C@H](C1)N2CC3=O)c1c[nH]c2ccccc12 (some centres not stated) | 13µM* | . | . | 13µM* | . | .
SMILES | Pf growth 48h | HCV inh | Shiga inhibitor | Pf growth 96h | Cycloheximide cs | AMA1-RON2 inh
O=C(CSc1nc2c(c(=O)n1-c1ccc(Cl)cc1)SCC2)Nc1nccs1 | 5.2µM* | 2% | -8 | -8% | -2 | 8%
Cc1n[nH]c(C)c1Cc1c(F)cccc1Cl | -3% | -1% | 10 | 15% | 8 | -3%
COc1cc(OC)cc(C(=O)OCC(=O)NC2CCCCCCC2)c1 | . | . | . | . | . | 2%
CS(=O)(=O)c1cccc(-c2nnc(NC(=O)CCS(=O)(=O)c3ccccc3)o2)c1 | ? | 4% | . | ? | . | 92%
CCc1ccc(/C=N/NC(=O)c2cc(C3CC3)nc3ccccc23)s1 | . | 8.9µM* | 2 | ? | -3 | 33%
O=C(NC(CC(=O)N1CCCC(C(F)(F)F)C1)c1ccccc1)c1ccccc1Cl (configuration not stated) | 15% | 13% | -20 | ? | -11 | -11%
Cc1cc(F)cc(-c2cc(C(=O)NCc3ccccn3)[nH]n2)c1 | . | . | . | . | . | 74%
CCCCc1ccc(/C=C2/C(=O)ON=C2c2ccccc2)s1 | -2% | 2% | -9 | 10µM* | -1 | -1%
Cc1csc(NC(=O)c2nn(C)c(C)c2[N+](=O)[O-])n1 | 103% | 8% | 52* | 114% | 25* | -5%
Cc1ccc(NC2=CC(=O)C(=O)c3ccccc32)c(C)c1 | 0.83µM* | ? | . | 0.59µM* | . | -4%
COc1cccc(-n2c(C)nn(CCOc3ccccc3)c2=O)c1 | 15% | 22% | 61 | 27% | 13 | -3%
O=C(Nc1cccc(S(=O)(=O)N2CCCCC2)c1)c1ccccn1 | 2% | -1% | 26 | -27% | 27* | -10%
O=C(NCc1cccs1)c1ccc2sc([C@@H]3O[C@H](CO)[C@H](O)[C@H](O)[C@H]3O)nc2c1 | . | . | . | . | . | -2%
COc1ccc2c(c1)C(=O)[C@@H](O)[C@H](c1ccc(OC)c(Br)c1)O2 | 3.7µM* | -27%[8.37 µM] | 43* | 3.3µM* | 18* | 74%
CCC(NC(=O)c1cncc(Br)c1)c1ccccc1 (configuration not stated) | . | -13% | . | . | . | 0%
CCCCNc1c(-c2ccc(SC(C)CC)cc2)nc2ccccn12 (configuration not stated) | -71% | 22µM* | . | -86% | . | 6%
CCOc1ccc(NC(=O)c2cc3ccccc3cc2O)cc1 | 1µM* | ? | 60* | 1.9µM* | 30* | -2%
O=C(COC(=O)COc1cccc(C(F)(F)F)c1)NC(=O)NC1CCCCC1 | 2% | -2%[8.37 µM] | . | -4% | . | -14%
O=C(Nc1ccccc1O)c1ccc2c(c1)C(=O)N(N1C(=O)c3ccccc3C1=O)C2=O | 7% | 14% | -9 | 9.3µM* | 0 | 1%
NS(=O)(=O)c1ccc(N/N=C/c2cn(-c3ccccc3)nc2-c2cccs2)c([N+](=O)[O-])c1 | 1.5µM* | 11µM* | 7 | 3.3µM* | 6 | -25%
CCn1c(SCC(=O)N/N=C/c2ccc(C)o2)nnc1-c1ccc(C(C)(C)C)cc1 | -10% | ? | -3 | ? | 1 | 20%
